# Assay results as given in PubChem BioAssay (NCATS).
# Records with an inconclusive call do not appear. Where a call stands in place of a potency, no number is given. Active and inactive are the calls of the source. Calls follow the shape of the dose curve; as a rule, active = well fitted cell-killing curve with a large enough effect; inconclusive = small, poorly fitted or top-dose-only effect, or effect the other way; inactive = flat fitted curve, though single readings scatter.
# Tested on: JEG-3
# Test: Primary qHTS to identify gynecologic anti-cancer compounds using libraries of approved drugs and bioactive compounds (AID 1345084); also: nearly all actives have a fitted effect of over 55% in size
# Details: Gynecologic cancer cell panel viability, ATPlite luminescence, 48 h; series mostly up to 57.5 µM
# In short: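 Cytotoxicity screen measuring ATP content by luciferase luminescence. Each compound is applied at five concentrations for 48 h at 37 C with 5% CO2.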
Structure (SMILES),Potency,"activity change, negative = cytotoxicity"
O=C(/C=C/c1ccc(O)cc1)O[C@H]1[C@@H]2C=CO[C@@H](O[C@@H]3O[C@H](CO)[C@@H](O)[C@H](O)[C@H]3O)[C@@H]2[C@@]2(CO)O[C@@H]12,inactive,
COCCN(C)Cc1ccc2nc3sc(C(=O)N(C)C4CCCCC4)cn3c2c1,inactive,
CC12CCC3c4ccc(O)cc4CCC3C1CCC2OC1OC(C(=O)O)C(O)C(O)C1O (stereo not given),inactive,
COc1cc(CCc2ccccc2)c(C(=O)O)c2c1CC(C(C)(C)O)O2 (stereo not given),inactive,
OCc1ccccc1O[C@@H]1O[C@H](CO)[C@@H](O)[C@H](O)[C@H]1O,inactive,
CC/C=C\C[C@H]1C(=O)C=C[C@@H]1CCCCCCCC(=O)O,inactive,
CC(NC(=O)CC(=O)O)c1nc2ccccc2c(=O)[nH]1 (stereo not given),inactive,
C[C@@H]1CC[C@]2(C(=O)O)CC[C@]3(C(=O)O)C(=CCC4[C@@]5(C)CC[C@H](O[C@@H]6O[C@@H](C)[C@H](O[C@@H]7O[C@H](CO)[C@@H](O)[C@H](O)[C@H]7O)[C@@H](O)[C@H]6O)C(C)(C)C5CC[C@]43C)C2[C@H]1C (stereo not given in full),inactive,
COc1ccc(C)c2sc(NC(=O)c3ccncc3)nc12,inactive,
NCCOCCOCCNC(=O)Cc1ccc(Nc2nc(NCc3ccc(F)cc3)nc(NCC3CCCCC3)n2)cc1,inactive,
Nc1nonc1C(=Nc1ccc(F)c(Cl)c1)NO,inactive,
CNC(=O)c1ccc2cc([C@@]3(O)CCn4cncc43)ccc2c1,inactive,
O=C1NCc2nc3ccccc3c(=O)n2C1Cc1c[nH]c2ccccc12 (stereo not given),inactive,
CCCCCCc1cccc(NC(=O)[C@H](N)CCP(=O)(O)O)c1,,8.47% [at 11.6 µM] (inactive)
CC1CCC2C(C)(C)CC(C)(CO)C2(O)C1C(=O)O (stereo not given),inactive,
CC(C)(C)NCC(O)COc1cccc2c1CCCC2=O (stereo not given),inactive,
COC(=O)C1=CO[C@@H](O[C@@H]2O[C@H](CO[C@@H]3O[C@H](COC(=O)/C=C/c4ccc(O)cc4)[C@@H](O)[C@H](O)[C@H]3O)[C@@H](O)[C@H](O)[C@H]2O)[C@@H]2C(CO)=CC[C@H]12,inactive,
C=CC(C)(O)CC/C=C(\C)C(=O)OCC1OC(OC2CCC3(C)C(CCC4(C)C3CC=C3C5CC(C)(C)C(O)CC5(C(=O)O)CCC34C)C2(C)C)C(O)C(OC2OC(CO)C(O)C(OC3OC(CO)C(O)C(OC4OC(COC5OC(CO)C(O)C(O)C5O)C(O)C(O)C4O)C3O)C2O)C1O (stereo not given),,7.76% [at 6.55 µM] (inactive)
COC1C=C([C@@H]2CC=C3[C@@]4(C)C(CC[C@]32C)[C@@]2(C)C=CC(=O)C(C)(C)C2C[C@H]4OC(C)=O)C(=O)O1 (stereo not given in full),inactive,
Cc1c(N2C(=O)c3ccc(C(=O)O)cc3C2=O)c(=O)n(-c2ccccc2)n1C,inactive,

Structure (SMILES),Potency,"activity change, negative = cytotoxicity"
CC[C@H]1OC(=O)[C@H](C)[C@@H](OC2C[C@@](C)(OC)[C@@H](O)[C@H](C)O2)[C@H](C)[C@@H](OC2O[C@H](C)C[C@H](NC)[C@H]2O)[C@](C)(O)C[C@@H](C)CN(C)[C@H](C)[C@@H](O)[C@]1(C)O (stereo not given in full),inactive,
C=C1C2(CCC(=O)OC2(C)C)CC(OC(=O)/C(C)=C/C)C2(C)C13OC14C(=O)OC(C)(C(=O)C12C(=O)OC4C)C3OC(C)=O (stereo not given),inactive,
C=C1C(=O)OC2/C=C(\C)CC/C=C(\C(=O)O)CC/C=C(\C)CCC12 (stereo not given),inactive,
CC(C)c1nc(N(C)S(C)(=O)=O)nc(-c2ccc(F)cc2)c1/C=C/[C@@H](O)C[C@@H](O)CC(=O)O,inactive,
C=C1C[C@]23C[C@H]1CC[C@H]2[C@@]12C=C[C@H](O)[C@@](C)(C(=O)O1)[C@H]2[C@@H]3C(=O)O,inactive,
COC1C2=C(COC2=O)C2(C)CCCC(C)(CO)C2C1OC(=O)c1ccccc1 (stereo not given),inactive,
CC1CCCC2OC2C(=O)c2c(O)cc(O)cc2CC(=O)O1 (stereo not given),inactive,
C[C@@H]1C(=O)O[C@H]2CC34[C@H]5C[C@@H](C(C)(C)C)C36[C@@H](OC(=O)[C@@H]6O)O[C@@]4(C(=O)O5)[C@]21O (stereo not given in full),inactive,
CC(C)C(C#N)O[C@@H]1O[C@H](CO[C@@H]2OC[C@](O)(CO)[C@H]2O)[C@@H](O)[C@H](O)[C@H]1O (stereo not given in full),inactive,
CC[C@H]1OC(=O)[C@H](C)[C@@H](O[C@H]2C[C@@](C)(OC)[C@@H](O)[C@H](C)O2)[C@H](C)[C@@H](O[C@@H]2O[C@H](C)C[C@H](N(C)C)[C@H]2O)[C@@](C)(O)C[C@@H](C)[C@@H]2N[C@@H](COCCOC)OC([C@H]2C)[C@]1(C)O,inactive,
CCc1cc2c(=O)c(-c3nc4ccccc4s3)coc2c(CN2CCCCC2)c1O,inactive,
C=C1C(=O)OC2CC(C)=C(C(C)CCCO[C@@H]3O[C@H](CO)[C@@H](O)[C@H](O)[C@H]3O)C(O)C12 (stereo not given in full),inactive,
CCC(C)/C=C(C)/C=C/C1=CC2=C(Cl)C(=O)C(C)(OC(C)=O)C(=O)C2=CN1CCCC(=O)O (stereo not given),inactive,
CC(=O)OC[C@@]12[C@H](O)C[C@]3(C)C(=CCC4[C@@]5(C)CC[C@H](O[C@@H]6O[C@H](C(=O)O)[C@@H](O[C@@H]7O[C@H](CO)[C@@H](O)[C@H](O)[C@H]7O)[C@H](O)[C@H]6O[C@@H]6O[C@H](CO)[C@@H](O)[C@H](O)[C@H]6O)[C@](C)(CO)C5CC[C@]43C)[C@@H]1CC(C)(C)[C@@H](OC(C)=O)[C@@H]2O (stereo not given in full),,-2.75% [at 11.6 µM] (inactive)
COc1ccc([C@@H]2N[C@H](C(=O)O)Cc3c2[nH]c2ccccc32)cc1CN1CCN(c2ccccc2F)CC1,inactive,
CC1=CC(=O)CC(C)(C)C1(O)CCC(C)O (stereo not given),inactive,
COc1ccccc1[C@@H]1C2=C(CC(C)(C)CC2=O)Nc2n[nH]c(C(F)(F)F)c21,inactive,
CC(C)(OC1OC(CO)C(O)C(O)C1O)C1CCC(O)(CO)C2CC(O)C(C)(O)C2C1 (stereo not given),inactive,
CN1C(=O)c2ccccc2-n2c(nc3ccccc3c2=O)/C1=C/c1ccccc1,inactive,
CC(=O)OCC(=O)O[C@@H]1[C@H]2[C@@H](OC(=O)c3ccccc3)[C@@H](C)C[C@]2(O)[C@H](OC(C)=O)C2(C)[C@H]3CC(C)(C)C(=O)[C@@H]3CC1(OC(C)=O)[C@@H]2OC(C)=O (stereo not given in full),inactive,
